# Where “and” joins values, the source holds several entries; their conditions need not be identical. Identical values can stand only once. Inconclusive results are not listed. For some of these results: Potency and affinity values are given separately. Calls of active or inactive are those of the source. Unless noted, no stated cut-off is given here; in the data, active means inhibition above about 80%; inactive means the rest. Where a SMILES comes first, the peptide text is derived from it. [ ]: non-standard residue; d: D form. The star is where a group is joined. Sta = CC(C)C[C@H](N)[C@@H](O)CC(=O)O; Isovaleryl = CC(C)CC(=O)*
# Legend:
# [1] = blockers of polyQ-driven CASP3 activation – cell-based (AID 1583); conditions: polyglutamine-induced caspase-3 activation, cell assay; stronger effect = higher value;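 tested at 10 µM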
# [2] = yeast 75Q aggregation reduction – 75Q-TubU reporter (AID 1593); conditions: Yeast 75Q polyglutamine aggregation reporter
# [3] = restoration of touch response, mutant HTT neurons – whole organism, C. elegans mechanosensory neurons, N-terminal huntingtin (AID 1599); conditions: C. elegans polyQ-huntingtin mechanosensory neurons, stronger effect = higher value
# [4] = blockers of cytochrome c efflux from mitochondria – biochemical, purified mitochondria (AID 1603); conditions: stronger effect = lower value;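 further: mouse liver mitochondria challenged with calcium chloride; signal normalized to the plate average as 100%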
# [5] = polyglutamine aggregate formation blockers (AID 1604); conditions: polyglutamine-induced protein aggregation inhibition assay; stronger effect = higher value; tested at 2.5 µM
# [6] = glutamate transport activators, MN-1 cells, MN-1 cell line (AID 1612); conditions: MN-1 motor neuron cells, stronger effect = higher value;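 further: tested at 1 µM final; 0% = mean of DMSO vehicle wells on each plate; positive means more glutamate uptake than control and negative means less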
# [7] = 75Q-TubH aggregate inhibition, S. cerevisiae, yeast (AID 1616); conditions: S. cerevisiae 75Q-TubH polyglutamine aggregation suppression; stronger effect = higher value
# [8] = molecular target: ATP-dependent translocase ABCB1 (Homo sapiens) (UniProt P08183); assay: P-glycoprotein substrate transport blockade – cell-based (AID 377; in the data active means fluorescence slope change above about 50%); conditions: MDR1-expressing cells, fluorescent substrate accumulation slope; stronger effect = higher value; concentration not given here
# [9] = GFP-Q80 aggregate reduction, neuronal-like cells, cell-based, NGF-treated PC12, GFPQ80 (AID 1614); conditions: PC12 NGF-treated GFP-polyQ80 inclusion reduction;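 further: lower means fewer inclusions and 0 means no inclusions at all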
# [10] = chitosan synthesis blockers in C. neoformans – flow cytometry, Cibacron Brilliant Red staining (AID 1347148; call rule not given here;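 further: compound exposure lasted three days at 37 degrees C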); conditions: Cryptococcus neoformans chitosan, stronger effect = lower value; at 10 µM unless noted
# [11] = signal quenchers or enhancers, Cy5 substrate/SSB – biochemical, NIH Clinical Collection, E. coli SSB, artefact control for HCV NS3 helicase inhibitor project (AID 743268; call rule not given here); conditions: Cy5-oligo bound E. coli SSB, fluorescence interference
# [12] = test system: Hepatitis C virus NS3 helicase; assay: blockers of NS3h binding to DNA – biochemical, fluorescence polarization, NIH Clinical Collection, primary screen (AID 743270; call rule not given here); conditions: NS3 helicase binding to Cy5-dT15 DNA, stronger effect = higher value, concentration not given here
# [13] = molecular target: Single-stranded DNA-binding protein (Escherichia coli (strain K12)) (UniProt P0AGE0); assay: SSB-ssDNA binding inhibitors – biochemical, fluorescence polarization, NIH Clinical Collection, counter-screen for HCV NS3 helicase inhibitor project (AID 743271; in the data active means inhibition above about 28%); conditions: E. coli SSB-DNA binding, stronger effect = higher value, concentration not given here
# [14] = growth inhibition, single agents and combos, LFS_MB_1R, cell-based, cisplatin or BGB combos, synergistic combos for chromothripsis tumors (AID 1671452); conditions: LFS_MB_1R medulloblastoma cells, stronger effect = higher value;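 further: cells exposed for 96 hours before readout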
# [15] = growth inhibition, single agents and combos, CRL2098, cell-based, BGB or cisplatin IC20 combos, synergistic combos for chromothripsis tumors (AID 1671454); conditions: CRL2098 osteosarcoma cells, drug combinations, stronger effect = higher value;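 further: cells exposed for 96 h before readout; 0% = vehicle DMSO and 100% = killing by high DMSO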
# [16] = growth inhibition, single agents and combos, HD-MB03, cell-based, BGB or cisplatin IC20 combos, synergistic combos for chromothripsis tumors (AID 1671455; in the data active means inhibition above about 83%;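 further: 0% = vehicle DMSO and 100% = high DMSO as cytotoxic control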); conditions: HD-MB03 medulloblastoma cells, stronger effect = higher value
# [17] = growth inhibition, single agents and combos, UWB1.289, cell-based, BGB or cisplatin combos, synergistic combos for chromothripsis tumors (AID 1671456); conditions: UWB1.289 ovarian carcinoma cells, stronger effect = higher value;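 further: cells exposed to compound for four days; 0% = vehicle DMSO and 100% = killing by high DMSO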
# [18] = growth inhibition, single agents and combos, LFS_MB_2R, cell-based, cisplatin combos, synergistic combos for chromothripsis tumors (AID 1671457); conditions: LFS_MB_2R medulloblastoma cells, stronger effect = higher value;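 further: cells exposed to compound for four days before readout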
# [19] = UWB1.289_BRCA1 ovarian cancer growth, cell-based, BGB or cisplatin combinations (AID 1671459); conditions: UWB1.289 BRCA1 ovarian carcinoma, drug combinations, stronger effect = higher value
# [20] = drug combination toxicity in non-malignant astrocytes – cell-based, BGB or cisplatin IC20 combos, cytotoxicity control for chromothriptic childhood tumor combination screen (AID 1671460); conditions: Human astrocytes, viability inhibition, drug combinations, at 0.5 µM, stronger effect = higher value;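 further: cells exposed to compounds for 96 hours before viability readout; 0% = vehicle and 100% = killing control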
# [21] = measured here: combination with BGB IC40, at 0.05 µM
# [22] = measured here: combination with cisplatin, at 0.5 µM
# [23] = measured here: combination with cisplatin, at 5 µM
# [24] = measured here: combination with BGB at IC20, at 0.5 µM
# [25] = measured here: combination with cisplatin at IC20, at 0.5 µM
# [26] = measured here: combo with BGB at IC20, at 0.5 µM
# [27] = measured here: combo with cisplatin at IC20, at 0.5 µM
# [28] = measured here: inhibition with BGB combination, at 0.05 µM
# [29] = measured here: inhibition with cisplatin combination, at 0.05 µM
# [30] = BGB combination, concentration series, at 5 µM
# [31] = cisplatin combination, concentration series, at 5 µM
# [32] = measured here: combo with BGB IC20
# [33] = measured here: combo with cisplatin IC20
# Chain of ATP-dependent translocase ABCB1 (Homo sapiens) (P08183 whole entry, looked up): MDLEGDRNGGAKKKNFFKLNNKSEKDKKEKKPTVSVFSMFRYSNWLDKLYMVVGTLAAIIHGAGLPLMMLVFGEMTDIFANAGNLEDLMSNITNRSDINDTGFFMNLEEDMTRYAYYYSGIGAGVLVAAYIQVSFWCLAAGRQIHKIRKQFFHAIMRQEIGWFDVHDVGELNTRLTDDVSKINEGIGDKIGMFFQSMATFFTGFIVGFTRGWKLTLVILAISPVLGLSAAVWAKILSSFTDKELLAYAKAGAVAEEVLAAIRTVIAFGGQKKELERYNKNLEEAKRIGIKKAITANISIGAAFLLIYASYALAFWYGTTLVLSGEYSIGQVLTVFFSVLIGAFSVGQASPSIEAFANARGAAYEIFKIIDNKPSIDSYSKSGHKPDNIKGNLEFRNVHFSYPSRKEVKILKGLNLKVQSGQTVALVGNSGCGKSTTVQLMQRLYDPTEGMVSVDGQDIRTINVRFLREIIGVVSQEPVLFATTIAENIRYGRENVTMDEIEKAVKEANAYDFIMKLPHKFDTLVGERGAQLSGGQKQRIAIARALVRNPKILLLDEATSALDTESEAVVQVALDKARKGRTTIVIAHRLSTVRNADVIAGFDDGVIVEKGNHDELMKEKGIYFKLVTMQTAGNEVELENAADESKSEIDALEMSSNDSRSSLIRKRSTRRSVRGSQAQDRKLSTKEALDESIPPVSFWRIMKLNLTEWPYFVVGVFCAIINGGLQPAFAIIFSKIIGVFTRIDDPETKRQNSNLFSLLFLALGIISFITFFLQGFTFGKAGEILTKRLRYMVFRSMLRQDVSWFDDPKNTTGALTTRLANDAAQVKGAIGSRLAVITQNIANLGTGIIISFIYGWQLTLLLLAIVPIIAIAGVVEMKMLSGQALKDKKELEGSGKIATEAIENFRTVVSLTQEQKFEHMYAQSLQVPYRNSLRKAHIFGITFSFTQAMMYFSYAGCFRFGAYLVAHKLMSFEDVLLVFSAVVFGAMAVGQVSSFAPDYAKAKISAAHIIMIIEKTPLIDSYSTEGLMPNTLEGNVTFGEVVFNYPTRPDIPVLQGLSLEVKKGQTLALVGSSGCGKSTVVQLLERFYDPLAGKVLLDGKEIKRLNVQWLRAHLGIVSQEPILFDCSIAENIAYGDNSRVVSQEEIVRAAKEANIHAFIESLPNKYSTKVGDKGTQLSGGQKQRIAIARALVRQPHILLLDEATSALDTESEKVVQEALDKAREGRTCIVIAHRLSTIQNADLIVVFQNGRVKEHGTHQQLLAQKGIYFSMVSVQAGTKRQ
structure (smiles),measurement,setting,value
CCN(CC)CCOc1ccc2c(c1)C(=O)c1cc(OCCN(CC)CC)ccc1-2,inhibition,[1],-90.6%
same,score,[2],1.3
same,rescue above control,[3],-4.59
same,cytochrome c release ratio,[4],0.81
same,inhibition of aggregation,[5],63.2%
same,glutamate uptake change,[6],22.5%
same,aggregation suppression score,[7],1.61
CN(C)CCCOc1nn(Cc2ccccc2)c2ccccc12,fluorescence slope change,[8],153% (active)
CC[C@@H](CO)NCCN[C@@H](CC)CO,inhibition,[1],-11.7%
same,score,[2],1.09
same,rescue above control,[3],2.87
same,cytochrome c release ratio,[4],1.07
same,inhibition of aggregation,[5],43.6%
same,glutamate uptake change,[6],-22.3%
same,inclusion score,[9],2
same,aggregation suppression score,[7],1.18
CC1=C(/C=C/C(C)=C/C=C/C(C)=C/C(=O)Nc2ccc(O)cc2)C(C)(C)CCC1,fold fluorescence,[10],6.05 (inactive)
CC#C[C@]1(O)CC[C@H]2[C@@H]3CCC4=CC(=O)CCC4=C3[C@@H](c3ccc(N(C)C)cc3)C[C@@]21C,fluorescence slope change,[8],142% (active)
same,fluorescence ratio,[11],0.97 (inactive)
same,inhibition,[12],2.4% (inactive)
same,inhibition,[13],-1.18% (inactive)
CN(C)C/C=C(/c1ccc(Br)cc1)c1cccnc1,fluorescence slope change,[8],159% (active)
FC(F)(F)c1ccccc1-n1ccnc1,fold fluorescence,[10],8.97 [at 235.7 µM] (inactive)
C[C@@H](CN1CC(=O)NC(=O)C1)N1CC(=O)NC(=O)C1,inhibition,[14]; at 0.5 µM,-13.2% (inactive)
same,inhibition,[14]; [21],-25.5%
same,inhibition,[14]; [22],-32.2%
same,inhibition,[14]; [23],-35.9%
same,inhibition,[15]; at 0.5 µM,-49.6% (inactive)
same,inhibition,[15]; [24],-22.2%
same,inhibition,[15]; [25],-110%
same,inhibition,[16]; at 0.5 µM,-16.4% (inactive)
same,inhibition,[16]; [26],-23.7%
same,inhibition,[16]; [27],-12.8%
same,inhibition,[17]; at 0.5 µM,-10.9% (inactive)
same,inhibition,[17]; [28],-2.15%
same,inhibition,[17]; [29],-21.4%
same,inhibition,[18]; at 0.5 µM,-10.5% (inactive)
same,inhibition,[18]; [22],-11.4%
same,inhibition,[18]; [23],-5.98%
same,inhibition,[19]; [30],-10.8%
same,inhibition,[19]; at 0.5 µM,-7.98% (inactive)
same,inhibition,[19]; [31],-4.24%
same,inhibition,[20],0.89% (inactive)
same,inhibition,[20]; [32],-5.32%
same,inhibition,[20]; [33],12.3%
CCCCCCCCCCCCCCCC(=O)NCCO,fold fluorescence,[10],4.46 (inactive)
CC(C)CC(=O)N[C@H](C(=O)N[C@H](C(=O)N[C@@H](CC(C)C)[C@@H](O)CC(=O)N[C@@H](C)C(=O)N[C@@H](CC(C)C)[C@@H](O)CC(=O)O)C(C)C)C(C)C (Isovaleryl-VV[Sta]A[Sta]-OH),fold fluorescence,[10],4.93 [at 72.9 µM] (inactive)
NS(=O)(=O)c1cc(Cl)c(Cl)c(S(N)(=O)=O)c1,fluorescence slope change,[8],82.9% (active)
CCCCCOC(=O)Nc1nc(=O)n([C@@H]2O[C@H](C)[C@@H](O)[C@H]2O)cc1F,inhibition,[14]; at 0.5 µM,-36.3% (inactive) and -17.9% (inactive)
same,inhibition,[14]; [21],-77.2% and -11.6%
same,inhibition,[14]; [22],-36.7% and -43%
same,inhibition,[14]; [23],-42.5% and -67.7%
same,inhibition,[15]; at 0.5 µM,-110% (inactive) and -37.4% (inactive)
same,inhibition,[15]; [24],-124% and -32.3%
same,inhibition,[15]; [25],-103% and -72.6%
same,inhibition,[16]; at 0.5 µM,-17.2% (inactive) and -2.76% (inactive)
same,inhibition,[16]; [26],-8.55% and -7.81%
same,inhibition,[16]; [27],-34.6% and 2.4%
same,inhibition,[17]; at 0.5 µM,-11.5% (inactive) and 9.77% (inactive)
same,inhibition,[17]; [28],-37.1% and -7.89%
same,inhibition,[17]; [29],-5.98% and 11.7%
same,inhibition,[18]; at 0.5 µM,-21.1% (inactive) and -14.8% (inactive)
same,inhibition,[18]; [22],-19.7% and -16.3%
same,inhibition,[18]; [23],-95.1% and -10.2%
same,inhibition,[19]; [30],-26.2% and 5.45%
same,inhibition,[19]; at 0.5 µM,-11.8% (inactive) and 4.86% (inactive)
same,inhibition,[19]; [31],-6.41% and 4.95%
same,inhibition,[20],-8.94% (inactive) and 6.03% (inactive)
same,inhibition,[20]; [32],-11% and -1.61%
same,inhibition,[20]; [33],-23.1% and 9.49%

# From PubChem BioAssay
